The values that follow come from PubChem BioAssay AID1571 (National Center for Advancing Translational Sciences (NCATS), 2009).

Results filed as inconclusive are left out. Values without a mark were called inactive. The source made the active and inactive calls. Calls follow the shape of the dose curve; as a rule, active = well fitted curve in the direction sought with a large enough effect; inconclusive = small, poorly fitted or top-dose-only effect, or effect the other way; inactive = flat fitted curve, though single readings scatter.

The assay in a line: Total Fluorescence Confirmation Counterscreen for Inhibitors of the Interaction of Thyroid Hormone Receptor and Steroid Receptor Coregulator 2, Fluorescein Fluoroprobe. As to conditions: TRbeta/SRC2-fluorescein mix, total fluorescence interference; series mostly up to 92.2 µM; total fluorescence change, positive = fluorescent: at the top concentration. From the text: NIH Molecular Libraries Probe Production Network [MLPCN] NIH Chemical Genomics Center [NCGC] MLPCN Grant: DK058080 Assay Provider: R. Kip Guy, St. Jude Children's Research Hospital NCGC Assay Overview: Thyroid receptor (TR) regulates many homeostatic processes including basal metabolism, cardiovascular function, body weight, and lipid trafficking. TR modulators are potential therapeutics for obesity and hyperlipidemias but current thyroid analogs have undesirable side effects, particularly cardiac stimulation. To identify inhibitors that specifically prevent the interaction of TR with the steroid receptor coregulator 2 (SRC2), a fluorescence polarization assay was screened (Arnold et al., 2006). This assay detects interaction of the ligand-binding domain of human TRbeta with a fluorescein labeled SRC2 peptide, corresponding to a 20 amino acid region of the nuclear receptor interaction domain. Total fluorescence (555 nm excitation and 632 nm emission) was measured to identify potential fluorescent and light absorbing compounds. Such compounds may be artifacts that interfere with the fluorescence polarization assay. This assay is a confirmation assay for AID 1479. Arnold, L. A.; Estebanez-Perpina, E.; Togashi, M.; Shelat, A.; Ocasio, C. A.; McReynolds, A. C.; Nguyen, P.; Baxter, J. D.; Fletterick, R. J.; Webb, P.; Guy, R. K. A high-throughput screening method to identify small molecule inhibitors of thyroid hormone receptor coactivator binding. Sci STKE 2006, p 13.
NCGC Assay Protocol Summary: For screening, 5 uL/well 0.6 uM TRbeta and 20 nM SRC2 Fluorescein in protein buffer (20mM Tris hydrochloride, 100mM NaCl, 10% glycerol, 1mM EDTA, 0.01% NP-40, 1mM DTT, 1uM T3 and 5% DMSO) was dispensed into black solid 1536-well plates (Grenier) using a solenoid-based dispenser. Following transfer of 23 nL compound or DMSO vehicle by a pin tool, the plates were centrifuged 15 s at 1000 RPM and incubated 5 hr at ambient temperature. The plates were read by an Envision (Perkin Elmer) to detect fluorescence polarization of SRC2 Fluorescein (480 nm excitation and 535 nm emission). Data were normalized to unbound (all components except TRbeta) and bound SRC2 Fluorescein controls. Total fluorescence (TF) was calculated as follows: TF = S + 2P where S and P are fluorescence readings in the parallel and perpendicular channels, respectively. In this assay, we provide % activity data for each concentration as well as potencies for the active compounds.
Take `CN1CC[C@@]2(C)c3cc(O)ccc3N(C)C2O1` (stereo not given in full): the “total fluorescence change, positive = fluorescent” value (“total fluorescence change” below) was 9.37% [at 184 µM].

For `Cc1[nH]n(-c2ccccc2)c(=O)c1C(c1ccc([N+](=O)[O-])cc1)c1c(C)[nH]n(-c2ccccc2)c1=O`, the “total fluorescence change” value was 6.9%.

With `COP(=S)(OC)Oc1ccc([N+](=O)[O-])cc1`, the “total fluorescence change” value was 12.5% [at 184 µM].

For `O=C(O)CC1OCC=C2CN3CCC45C6=CC(=O)C(=O)C([N+](=O)[O-])=C6NC4C1C2CC35` (stereo not given), the result was inactive.

As to `CCn1nc(-c2cccs2)nc2c(=O)n(C)c(=O)nc1-2`, the “total fluorescence change” value was 2.13%.
